Most compounds without a hit are left out; they make up all but 4% or so of the library.
tim10-1 inh: growth inhibitors of tim10-1 mutant yeast; 330,000 tested, 2.2% active; S. cerevisiae tim10-1 ts strain growth, BacTiter-Glo, 24 h; inhibition, % at 20 µM;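 active = inhibition of at least 40%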;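 also: mutant grown at 25 °C; 0% = DMSO wells with yeast and 100% = wells holding no yeast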
NALP1 yeast inh: inhibitors of NALP1 inflammasome in yeast. S. cerevisiae NALP1/ASC/caspase-1 growth, X-gal OD620, 72 h. inhibition, % at 10 µM. 280,000 tested, 0.61% active. AID 2071; in the data active = inhibition mostly above about 24%, no sharp cut-off; inactive = mostly below about 32%
tim23-1 inh: tim23-1 yeast growth inhibition. S. cerevisiae tim23-1 growth, BacTiter-Glo luminescence, 24 h. inhibition, % at 20 µM. AID 463212. 330,000 tested, 1.3% active;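 active = growth inhibition of the mutant yeast at or above 50%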;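 also: temperature-sensitive mutant grown at 25 °C; plate controls were DMSO-treated mutant yeast for no effect and medium wells lacking yeast for full effect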
TIM10 inh: inhibits growth of TIM10 yeast strain. S. cerevisiae TIM10 strain growth, BacTiter-Glo luminescence, 24 h. inhibition, % at 10 µM. 330,000 tested, 1.4% active;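 active = inhibition of 40% or more at the single tested concentration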;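 also: wild-type TIM10 isogenic control strain grown at permissive 25 °C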
NLRP3 yeast inh: NALP3 inhibition in yeast | Yeast reconstituted NLRP3/ASC/caspase-1, beta-gal luminescence, 24 h | inhibition, % at 10 µM | 330,000 tested, 0.39% active | AID 2825;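 active = inhibition of 50% or more; inactive = inhibition below 50%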;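 also: plate controls were induced DMSO wells for no effect and uninduced yeast grown without galactose for full effect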
tim10 confirm: TIM10 yeast growth inhibition, confirmed; shares compounds with TIM10 inh; AID 463215; 4,600 tested, 63% active; S. cerevisiae tim10 strain growth, BacTiter-Glo luminescence, 24 h; inhibition, % at 10 µM;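 active = inhibition of yeast growth at or above a set limit in either of two replicates at 10 µM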;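 also: this counterscreen used the strain with wild-type TIM10; 0% = yeast with DMSO and 100% = medium wells lacking yeast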
tim23-1 confirm: tim23-1 yeast growth inhibition, confirmed | shares compounds with tim23-1 inh | S. cerevisiae tim23-1 growth, BacTiter-Glo luminescence, 24 h | inhibition, % at 20 µM | 4,400 tested, 83% active | AID 463218;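 active = inhibition above about 39% in either of two replicate wells at 20 µM, limit read from the data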;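 also: temperature-sensitive tim23-1 mutant grown at 25 °C; 0% = DMSO wells with yeast and 100% = medium wells without yeast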
An asterisk follows results filed as active; . = not tested or not shown.

SMILES | tim10-1 inh | NALP1 yeast inh | tim23-1 inh | TIM10 inh | NLRP3 yeast inh | tim10 confirm | tim23-1 confirm
O=C(Nc1ccccc1)c1ccc(Nc2c([N+](=O)[O-])cc([N+](=O)[O-])c3ccccc23)cc1 | 18 | 25 | -16 | -19 | 8 | . | .
CCN(CC)C(=O)c1sc2nc(-c3cccs3)cc(-c3cccs3)c2c1N | 35 | -9 | 53* | 43* | 21 | 35* | 43*
COc1cnc(-c2ccccn2)nc1N(C)c1ccccc1 | -31 | 18 | 10 | 23 | 25 | . | .
O=C(/C=C/c1cccc([N+](=O)[O-])c1)c1ccco1 | 35 | 47* | 64* | 62* | 23 | 76* | 3
COc1ccc2c(C)cc(N3CCN(Cc4ccccc4)CC3)nc2c1 | 19 | 19 | 4 | 17 | 18 | . | .
O=C(N/N=C/c1ccccc1O)c1ccc2c(c1)OCO2 | 31 | 0 | 67* | 51* | 15 | 43* | 74*
N/C(=N\OC(=O)c1ccc(Cl)c(Cl)c1)c1cccc(CSc2ccccn2)c1 | 39 | -18 | 79* | 72* | 15 | 84* | 49*
COc1cc(C(=O)n2cnc3ccccc32)c([N+](=O)[O-])cc1OC | 22 | 12 | 13 | 13 | 6 | . | .
NC(=O)C1CCN(CC(=O)Nc2ccc3c(c2)OCCO3)CC1 | 5 | . | 7 | 8 | 1 | . | .
CCc1ccccc1NC(=S)NCC1CCN(c2ccc(OC)cc2)C1 (centres undefined) | -4 | . | 48 | 40* | 13 | 53* | .
O=C(N/N=C/c1cc(Br)cc(Cl)c1O)c1ccc2c(c1)OCO2 | -3 | . | 57* | 43* | 9 | 31* | 57*
COc1ccc2nc(NC(=O)c3cc(C)oc3C)sc2c1 | 30 | 7 | 34 | 28 | 9 | . | .
COc1ccc(CC(=O)O/N=C(\N)c2ccccn2)cc1OC | 24 | 0 | -1 | 4 | 15 | . | .
COC(=O)c1c(C)[nH]c(C(=O)/C=C/c2ccccc2F)c1C | -1 | -3 | 0 | 12 | 26 | . | .
Cc1cccc(N2N=C(C(=O)Nc3ccc(Cl)c(S(=O)(=O)N4CCOCC4)c3)CCC2=O)c1 | 0 | . | 9 | 0 | 18 | . | .
CCCCC(=O)Nc1cccc2c1C(=O)N(c1ccccc1)C2=O | 32 | 12 | 50* | 43* | 3 | 40* | 52*
O=C(c1cnn(C(=O)c2cccc(S(=O)(=O)N3CCOCC3)c2)c1)c1ccccc1O | 8 | -8 | 25 | -3 | -2 | . | .
CCCCCCn1c(-c2ccco2)nc2oc3cc(OC)ccc3c(=O)c2c1=O | 34 | . | 50* | 45* | 17 | 16 | 37*
COc1ccc(N2CCN(C(=O)c3cn(C4CCCC4)c(=O)c4c3c3ccccc3n4C)CC2)cc1 | 20 | 3 | -2 | 31 | 12 | . | .
NC(=O)c1cc(Br)cc(C2CCCCC2)c1O | 33 | 10 | 65* | 53* | 32 | 76* | 15
Cc1cc2c(c(C)nn2-c2ccccc2)c(=O)o1 | 11 | -8 | 8 | -11 | 30 | . | .
COc1ccc(Nc2nc(N)nc(CSC(=S)N3CCCCC3C)n2)cc1 (centres undefined) | 29 | . | 53* | 40 | 13 | 24 | 45*
COc1ccc(NC(=O)c2cccs2)cn1 | 16 | -4 | 52* | 19 | 29 | . | 48*
CCOC(=O)c1ccc(NC(=O)CSc2nnnn2CCCO)cc1 | 15 | 0 | 11 | 15 | -10 | . | .
CC(Oc1ccccc1)C(=O)Nc1nnc(S(=O)(=O)N(C)c2ccccc2)s1 (centres undefined) | 18 | 17 | 20 | 6 | 2 | . | .
SMILES | tim10-1 inh | NALP1 yeast inh | tim23-1 inh | TIM10 inh | NLRP3 yeast inh | tim10 confirm | tim23-1 confirm
Cc1nc(-c2cccnc2)sc1C(=O)Nc1ccc(C(F)(F)F)cc1 | 37 | 36 | 24 | 20 | 9 | . | .
C=CCOc1ccc2c(c1)C(=NO)c1cc(OCC=C)ccc1-2 | 0 | 5 | 21 | -19 | 28 | . | .
C/C(=N\O)c1c(C)c2ccccc2n1C | 6 | 2 | 21 | -1 | 16 | . | .
CC(C)OP(=O)(OC(C)C)/C(C=O)=N\Nc1ccc([N+](=O)[O-])cc1 | 38 | -4 | 67* | 51* | 41 | 50* | 67*
CCCC(C)C(=O)OCC(=O)NCc1ccc(OC)c(OC)c1 (centres undefined) | 16 | -20 | 0 | -10 | 4 | . | .
COc1cc(/C=C2/N=C(c3ccccc3F)OC2=O)cc(Cl)c1OS(C)(=O)=O | 13 | -3 | 9 | 5 | 17 | . | .
CC(=O)n1cc(C(C[N+](=O)[O-])SCCN)c2ccccc21 (centres undefined) | 23 | 7 | 89* | 91* | 43 | 92* | -31
CCOc1nc(-c2ccncc2)nc2ccccc12 | 29 | -7 | 57* | 58* | 42 | 44* | 54*
CCc1ccccc1NC(=O)CCc1c(C)nc(SC)nc1C | 5 | -2 | 1 | -2 | 36 | . | .
O=C(NCCCNC(=O)c1ccco1)c1cccc(F)c1 | 6 | -15 | 0 | -17 | 16 | . | .
CC(c1ccccc1)N1CCn2c(nc3cc(NC(=O)c4cccs4)ccc32)C1 (centres undefined) | 24 | -2 | 53* | 44* | 16 | 32* | 64*
CC(=O)NC(=S)Nc1cccc2ccc(C)nc12 | 24 | . | -2 | -22 | -5 | . | .
CC(Oc1ccc(F)cc1)C(=O)Nc1cc(Cl)ccc1-n1cncn1 (centres undefined) | 19 | . | 29 | 6 | 49 | . | .
O=C(Nc1ccc(N2CCCC2)c(Cl)c1)c1cccs1 | 28 | -14 | 50* | 45* | 35 | 34* | 55*
Cc1ccc(/C=N/NC(=O)c2ccc3c(c2)OCCO3)s1 | -18 | 11 | 59* | 44* | 35 | 32 | 65*
O=C(COc1cccc(NC(=O)c2ccco2)c1)c1ccccc1 | 21 | -8 | 54* | 48* | 0 | 25 | 66*
O=C(Nc1cccc(Cl)c1)c1cc(S(=O)(=O)NCCc2ccc(Cl)cc2)ccc1F | 30 | 26 | 26 | 41* | 10 | 51* | .
COc1cccc(/C=N/NC(=O)c2c(C)nc3ccc(Cl)cn23)c1O | 26 | 6 | 59* | 48* | 6 | 65* | 58*
CCCOc1ncnc2c1[nH]c1ccc(C)cc12 | -55 | -1 | 20 | 14 | 39 | . | .
CC1CC(C)CN(C(=S)Nc2ccc(SC(F)F)cc2)C1 (centres undefined) | 34 | 22 | 54* | 52* | 26 | -2 | 52*
COc1ccc(C2=NN(c3ccccc3)C(c3cn(CCC(=O)O)nc3-c3ccccc3)C2)cc1 (centres undefined) | 19 | -11 | 19 | 27 | -3 | . | .
Cc1cccc(N=N/C(=C\O)C(=O)c2cccs2)c1 | 38 | -41 | 58* | 43* | 17 | 45* | 60*
Cc1nc(C)c(-c2csc(Nc3ccccn3)n2)s1 | 27 | 2 | 54* | 48* | 14 | 47* | 45*

From PubChem BioAssay
